Screening data deposited in PubChem by National Center for Advancing Translational Sciences (NCATS).
Shown are actives, neighbours in structure and some others; about 2.4% of the full set was active somewhere.
Rango release inh = inhibitors of RanGTP-induced Rango-importin beta complex dissociation. Biochemical FRET Rango-importin beta, RanGTP-induced dissociation. O95149+P62826. AID 540253. Potency, µM (titrated, usually from 46.1 µM), without a hit: top-dose activity change, negative = inhibition. 340,000 compounds, 0.071% hits; further: % of control where 0% means no effect; nearly all actives have a fitted effect of over 45% in size
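Compounds preincubate 5 min with complex of recombinant Rango and importin beta in PBS with 1 mM DTT. Ran (0.6 uM) loaded with 2 mM GTP plus 0.2 uM RCC1 starts dissociation; FRET is recorded 45 min later.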
PTAP TSG101 blk = blocks PTAP/TSG101 interaction to inhibit HIV-1 budding; Potency, µM (highest dose often 115 µM), for the others: top-dose activity change, negative = inhibition, hits mostly inhibitors; Fluorescence polarization, FITC-PTAP peptide / Tsg101 binding; Q99816; 340,000 tested, under 10 active; active means well fitted inhibition curve with a large enough effect in the main read-out, with a control signal flat, not every such curve was filed as active; inconclusive means small, poorly fitted or top-dose-only effect, or effect the other way, or a change in a side signal; inactive means no such curve, though single readings can be large or run the other way; further: % of control where 0% means no effect
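Tsg101 binding domain (10 uM final) was mixed with compound and a FITC-labeled PTAP peptide (50 nM final) in HEPES pH 7.5 buffer with NaCl, Tween 20, EDTA and TCEP; fluorescence polarization was read after 20 min at r.t.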
ClpP mod = qHTS Assay for Activators of ClpP. Potency, µM (highest dose often 57.5 µM), for the others: top-dose activity change, negative = active. ATP-dependent Clp protease proteolytic subunit (Bacillus subtilis (strain 168)), P80244. purified B. subtilis ClpP, FRET peptide cleavage, 20 min. 340,000 compounds, 1.9% hits; active means well fitted falling curve with a large enough effect; inconclusive means small, poorly fitted or top-dose-only effect; inactive means no such curve, though single readings can be large or run the other way; further: the source files actives as falling curves though it sought activators and does not explain the sign; nearly all actives have a fitted effect of over 65% in size
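Buffer: 100 mM Tris/HCl pH8, 100 mM KCl, 0.05% low protease BSA, 2.5% glycerol, 0.01% Tween-20. ClpP 10 microg/mL final; 20 min RT; delta FRET normalized to ADEP and DMSO controls.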
TDP1 block = blocks human tyrosyl-DNA phosphodiesterase 1; Q9NUW8; recombinant TDP1, AlphaScreen DNA substrate cleavage; Potency, µM (series often up to 130 µM), inactives show at the top dose activity change, negative = inhibition, hits mostly inhibitors; 350,000 compounds, 0.28% hits; active means well fitted curve in the direction sought with a large enough effect; inconclusive means small, poorly fitted or top-dose-only effect, or another doubt; inactive means no such curve, though single readings can be large; an effect the other way counts as inactive or inconclusive; further: on the % scale 0 is the no-effect control and ±100 the full control effect; nearly all actives have a fitted effect of over 40% in size
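Signal: AlphaScreen proximity between streptavidin donor and anti-FITC acceptor beads on intact substrate. Reaction: Tdp1 1 nM, substrate 15 nM final, 5 min RT after 15 min compound preincubation.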
ALOX12 inh = inhibitors of human 12S-lipoxygenase ALOX12; P18054; purified 12hLO, xylenol orange hydroperoxide absorbance; Potency, µM (top dose mostly 108 µM), for inactives: top-dose activity change, negative = inhibition, hits mostly inhibitors; 580,000 compounds, 1.1% hits; AID 1671190; active means well fitted curve in the direction sought with a large enough effect; inconclusive means small, poorly fitted or top-dose-only effect, or another doubt; inactive means no such curve, though single readings can be large; an effect the other way counts as inactive or inconclusive; further: on the % scale 0 is the no-effect control and ±100 the full control effect
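Purified human 12hLO at 150 nM in 25 mM Hepes, 0.01% Triton X-100, pH 7.0, preincubated 15 min at room temperature with compound. Reaction started with 40 uM arachidonic acid, 30 min at room temperature. Hydroperoxide measured by Fe-xylenol orange, 573/405 nm absorbance ratio.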
Rango-impB inh = inhibitors of Rango-importin beta complex formation. Q14974. Rango CFP/YFP FRET sensor + importin beta, 45 min. Potency, µM (highest dose often 92.2 µM), inactives show at the highest dose inhibition of complex formation. 340,000 compounds, 0.031% hits;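 further: 0% = DMSO wells and 100% = buffer wells lacking importin beta; nearly all actives have a fitted effect of over 15% in size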
Target sequence (Q14974 whole entry, looked up): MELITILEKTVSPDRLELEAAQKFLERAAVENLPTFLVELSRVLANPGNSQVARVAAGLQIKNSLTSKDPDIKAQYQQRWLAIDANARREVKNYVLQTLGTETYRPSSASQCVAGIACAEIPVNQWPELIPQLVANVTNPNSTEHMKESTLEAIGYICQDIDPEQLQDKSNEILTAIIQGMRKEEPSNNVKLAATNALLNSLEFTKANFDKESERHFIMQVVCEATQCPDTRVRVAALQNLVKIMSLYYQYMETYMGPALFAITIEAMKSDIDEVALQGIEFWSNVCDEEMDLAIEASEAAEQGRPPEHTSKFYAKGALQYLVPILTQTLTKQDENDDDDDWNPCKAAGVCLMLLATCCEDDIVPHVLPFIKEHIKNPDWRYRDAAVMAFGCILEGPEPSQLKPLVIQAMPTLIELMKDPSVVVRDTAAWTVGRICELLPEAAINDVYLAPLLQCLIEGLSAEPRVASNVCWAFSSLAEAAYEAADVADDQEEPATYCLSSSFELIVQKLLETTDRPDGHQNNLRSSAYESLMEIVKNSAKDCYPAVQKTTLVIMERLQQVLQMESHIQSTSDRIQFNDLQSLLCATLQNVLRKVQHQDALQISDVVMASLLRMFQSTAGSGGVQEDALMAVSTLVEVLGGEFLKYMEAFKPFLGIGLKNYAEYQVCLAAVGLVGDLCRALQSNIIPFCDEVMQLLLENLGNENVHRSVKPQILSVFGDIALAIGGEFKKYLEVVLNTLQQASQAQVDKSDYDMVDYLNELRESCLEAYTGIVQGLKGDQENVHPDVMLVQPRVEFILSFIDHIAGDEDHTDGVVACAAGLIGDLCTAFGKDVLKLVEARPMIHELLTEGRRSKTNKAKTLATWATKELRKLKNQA
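FRET biosensor (snurportin 1 IBB flanked by EYFP and cerulean), 50 nM, with compound 5 min, then 0.125 microM importin beta in PBS, 1 mM DTT, 0.02% Tween-20, 0.1% BSA. CFP/YFP ratio read after 45 min at room temperature; pre-read flags interference.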
Numbers without * were called inactive; ? = inconclusive; / = no result given; ! = not active in a repeat; [ ] = remark or other dose. Unless noted, the call rests on the fitted dose curve. Potency means the concentration at half of the fitted maximal effect.

SMILES	Rango release inh	PTAP TSG101 blk	ClpP mod	TDP1 block	ALOX12 inh	Rango-impB inh
Cc1cc(C(=O)N2CCc3nnc([C@@H]4C[C@@H](O)CN4C(C)C)n3CC2)n(C)n1	/	/	/	/	41%	/
CC(=O)OCC1=C(C(=O)O)N2C(=O)[C@@H](NC(=O)CSc3ccncc3)[C@H]2SC1	?	-11%	/	7.9µM*	-1%	?
CC(C)NC(=O)N[C@H]1C[C@@H](c2nc(-c3ccc4c(c3)OCO4)no2)N(C)C1	/	/	/	/	22µM*	/
COc1ccc(S(=O)(=O)Nc2ccccc2C(=O)NN2CCOCC2)cc1OC	-10%	-1%	-4%	1%	?	-1%
O=C(N[C@H]1CCOC[C@H]1C1CCOCC1)c1cccc(-n2cnnc2)n1	/	/	/	/	29%	/
CCOc1cc(Br)cc(/C=C2\SC(=Nc3ccccc3)NC2=O)c1O	-3%	-1%	0%	/	-16%	9%
O=[N+]([O-])c1ccc2cc[nH]c2c1	-1%	-1%	18µM*	/	?	-2%
COC(=O)c1ccc(-c2ccco2)n1Cc1cc(C)ccc1C	2%	-4%	32µM*	5%	0%	-1%
O=C(c1cccc(Cl)c1)N1CCC2(CC1)Cc1ccccc1NC2=O	/	/	/	/	15%	/
Cn1c(=O)c2nc(-c3ccccc3)oc2c2ccccc21	-2%	-3%	11µM*	-2%	0%	-1%
CCCCn1c(=NC(=O)c2cccnc2)c(C#N)cc2c(=O)n3cccc(C)c3nc21	?	-2%	?	-2%	0%	?
CC1CCCCN1C(=O)COC(=O)C1CCN(S(=O)(=O)c2c(Cl)cccc2Cl)CC1 (stereo unspecified)	2%	-3%	16µM*	0%	156%	0%
COc1cccc(S(=O)(=O)Nc2ccc3c(c2)OCCO3)c1	-4%	1%	14µM*	/	?	-1%
COc1ccc(C(CC(=O)N2CCCC2)c2c(OC)cc(OC)c3c(-c4ccccc4)cc(=O)oc23)cc1 (stereo unspecified)	-2%	-2%	-2%	7.9µM*	?	-2%
CCOc1ccc(C(C)=O)cc1COc1ccc2c(C)cc(=O)oc2c1C	/	/	/	/	-11%	/
S=c1[nH]c2ccc(Cc3ccc4[nH]c(=S)[nH]c4c3)cc2[nH]1	0%	-1%	/	3%	45µM*	0%
COCc1nnc(NC(=O)CCn2ccc3ccccc32)s1	/	/	/	/	-36%	/
N#CCn1nc2n(c1=O)CCN(S(=O)(=O)c1ccc3c(c1)OCCO3)CC2	/	/	/	/	36%	/
COc1ccc(-c2cncnc2-c2ccc(OC)cc2O)cc1	1%	-1%	-1%	/	0%	1%
COc1ccc(NC(=O)c2c(C)nn(-c3ccccc3)c2Cl)cc1	-19%	-1%	1%	/	0%	1%
O=C(CSc1oc(-c2ccccc2)nc1S(=O)(=O)c1ccc(Cl)cc1)c1ccccc1	/	/	-4%	6%	7.9µM*	/
CCCCN(CC)CCNC(=O)c1cn(CCOC)c(=O)c2c1c1ccccc1n2C	-3%	-5%	3%	2%	0%	-1%
COc1ccc(C(C)NC(=O)Cn2c(C)cc3nc4n(c(=O)c32)CCCC4)cc1 (stereo unspecified)	/	/	/	/	50µM*	/
CC(=O)NC1(C)CCN(Cc2ccccc2-c2ccc3c(ccn3C)c2)C1 (stereo unspecified)	/	/	/	/	28µM*	/
Cc1ccc2[nH]c(=O)c(CNC(C)(C)C)cc2c1	-10%	1%	14µM*	-3%	4%	0%
SMILES	Rango release inh	PTAP TSG101 blk	ClpP mod	TDP1 block	ALOX12 inh	Rango-impB inh
CCC(C)NC(=O)c1csc2c1CCCCC2 (stereo unspecified)	-4%	-6%	-3%	5%	-6%	4%
CCc1cc(C(=O)OC)c(NC(=O)Cc2ccccc2Cl)s1	/	/	/	/	-3%	/
COc1ccc(CN(Cc2cc3cc(OC)c(OC)cc3[nH]c2=O)C(=O)NC2CCCCC2)cc1	-8%	-3%	-28%	1%	0%	?
O=C(C1CCCCC1)N1CCC(c2noc(CO)n2)C1 (stereo unspecified)	/	/	/	/	47%	/
CCCCN(Cc1cc2cc(OC)ccc2[nH]c1=O)C(=O)c1ccccn1	6%	-7%	20µM*	0%	?	2%
CC(=O)Nc1ccc(C(=O)OCC(=O)N(c2ccccc2)C2CCCCC2)cc1	-11%	-3%	1%	0%	-14%	4%
Cc1cc(NC(=O)c2cc3n(n2)CC(c2ccc4c(c2)OCO4)OC3)ccc1F (stereo unspecified)	/	/	/	/	48%	/
CCn1nc(C)c(Oc2ccccc2O)c1C	-16%	1%	1%	6%	71%	-1%
Cc1c(C(=O)O)c(O)cc2c1C(=O)c1c(O)c([C@H]3O[C@H](CO)[C@@H](O)[C@H](O)[C@H]3O)c(O)c(O)c1C2=O	/	/	3%	0.71µM*!	/	/
Cn1c2ccc(F)cc2c2ncn(CCCN(CCO)CCO)c(=O)c21	-11%	-2%	28µM*	-1%	0%	0%
Cc1nc(N2CCOCC2)c(C#N)c2c1COC(C)(C)C2	-4%	-1%	32µM*	2%	17%	-2%
COc1ccc(-n2sc3ccccc3c2=O)cc1	/	/	0%	/	?	/
CN(C)CCNc1ncnc2c1sc1nc(N3CCCC3)c3c(c12)CC(C)(C)OC3	-1%	-4%	/	6%	1%	2%
O=C(NC1CCCCC1)[C@@H]1C[C@@H](O)CN1C1CCN(C(=O)C2(c3ccccc3)CC2)CC1	/	/	/	/	8%	/
COc1ccc(OC)c2c(C)cc(N3CCN(C(=O)c4ccc(F)cc4)CC3)nc12	8%	-7%	20µM*	3%	-23%	2%
Cn1cccc1/C=N/n1c(-c2ccc(Cl)cc2)n[nH]c1=S	-15%	0%	4%	3%	?	2%
O=C(Nc1c(Cl)cc(Cl)cc1-c1nc2ccccc2s1)c1ccc(Br)o1	-20%	0%	25µM*	2%	?	?
Cc1cc2n(n1)SC(Nc1ccccc1)N2 (stereo unspecified)	6%	0%	-1%	6%	14µM*	0%
CCOC(=O)c1nnn(-c2nonc2-n2cccc2)c1-c1cccc([N+](=O)[O-])c1	3%	0%	28µM*	8%	-5%	0%
CC(C)CN1C(=O)c2ccc(NC(=O)C3CC3)cc2C1=O	-10%	0%	-16%	1%	0%	0%
C=CCNC(=O)c1ccc(N2CC3CC(C2)[C@H]2CCCC(=O)N2C3)nc1 (stereo partly specified)	/	/	/	/	18%	/
c1ccc(-c2cn3c(n2)-c2ccccc2C3)cc1	10%	-2%	14µM*	5%	-2%	-2%
COc1cc(C(=O)Oc2ccccc2C#N)cc(Br)c1OCc1ccccc1	/	/	/	/	-39%	/
O=C(Nc1ccc(Cl)cc1)[C@@H]1[C@@H]2C(=O)N(c3ccc4ccccc4c3)C(=O)[C@@H]2[C@H]2C=CC=NN21	-18%	2%	-2%	3%	18µM*	-1%
COc1ccc(C(=O)CCC(=O)Nc2ccc(C)c(Cl)c2)cc1	/	/	2%	-2%	4%	/
Cc1cc2n(n1)C(c1ccc3c(c1)OCO3)Nc1ccccc1-2 (stereo unspecified)	-3%	-5%	?	2%	-14%	-3%
